# The antibiotic and cytotoxicity screens of Wong et al. (2023)
# The campaign covered roughly 39,000 compounds. About 500 (1.3%) were called active. This is one part of a sample in which actives are shown more often than they occur.
# Tested on: S. aureus RN4220
# Experiment: growth inhibition call (relative growth <= 0.2)
# Settings: 50 µM
row,Compound,growth inhibition call
1,C=C[C@H]1CCC=C2C(=O)CCC[C@@H]21,inactive
2,C[C@@H]1CN([C@@H](C)CO)C(=O)CCCn2nncc2CO[C@H]1CN(C)C(=O)Nc1ccc(C(F)(F)F)cc1,inactive
3,CC1=C(C(=O)O)N2C(=O)[C@@H](NC(=O)[C@H](N)C3=CCC=CC3)[C@H]2SC1,inactive
4,COCC#Cc1ccc([C@H]2[C@@H](CO)N3C(=O)CN(C(=O)c4ccncc4)C[C@H]23)cc1,inactive
5,C=CCOC(=O)[C@@H]1[C@H]2C(=O)O[C@H](c3ccccc3)[C@H](c3ccccc3)N2[C@H](c2ccc(OCCOC(=O)[C@@H]3C[C@@H]4C(=O)N[C@@H](Cc5ccccc5)C(=O)N4[C@@H]3c3ccc(O)cc3)cc2)[C@@]12C(=O)Nc1ccccc12,inactive
6,C[C@H](CO)N1C[C@H](C)[C@H](CN(C)C(=O)Nc2ccc3c(c2)OCO3)Oc2ncc(-c3cncnc3)cc2C1=O,inactive
7,CC(C)NC(=O)N(C)C[C@@H]1Oc2c(NS(=O)(=O)c3ccccc3)cccc2C(=O)N([C@@H](C)CO)C[C@H]1C,inactive
8,COCCOC(=O)N1C(=O)[C@@]2(c3cc(C#CCNC(N)=O)ccc31)[C@H](c1ccccc1OCCO)N1[C@H](c3ccccc3)[C@H](c3ccccc3)OC(=O)[C@H]1[C@@H]2C(N)=O,inactive
9,CCCC[C@@H](C)/C=C(C)/C=C(\C)C(=O)NC1=C[C@@](O)(/C=C/C=C/C=C/C(=O)NC2C(=O)CCC2=O)[C@@H]2O[C@@H]2C1=O,active
10,NCc1nnnn1-c1ccccc1,inactive
11,NCC1OC(OC2C(N)CC(N)C(OC3OC(CO)C(O)C(N)C3O)C2O)C(N)C(O)C1O.O=S(=O)(O)O (stereo not drawn),active
12,CC(=O)NC[C@H]1CN(c2ccc(N3CCN(C(=O)CO)CC3)c(F)c2)C(=O)O1,active
13,O=C(C[C@H]1CC[C@@H]2[C@H](COC[C@@H](O)CN2C(=O)Nc2ccc(Cl)cc2)O1)NC1Cc2ccccc2C1,inactive
14,CCC(=O)Nc1ccc2ccccc2c1,inactive
15,CN(C)CCCNC(=O)C[C@H]1CC[C@H]2[C@@H](COC[C@@H](O)CN2S(=O)(=O)c2ccc(F)cc2)O1,inactive
16,CO/N=C(\C(=O)N[C@@H]1C(=O)N2C(C(=O)O)=C(C[n+]3ccn4ncccc43)CS[C@H]12)c1nsc(N)n1,inactive
17,CC(C)C1=CC2=CCC3C(C)(C(=O)O)CCCC3(C)C2CC1 (stereo not drawn),active
18,Cc1noc(C)c1S(=O)(=O)N(C)C[C@H]1OCCCC[C@@H](C)Oc2ccc(NS(C)(=O)=O)cc2C(=O)N([C@@H](C)CO)C[C@H]1C,inactive
19,CN(C)C(=O)c1ccc(-c2cccc(-c3nc(C(=O)NC4CCCC4)cc4c3[C@@H](CCO)N([S@](=O)C(C)(C)C)C4)c2)cc1,inactive
20,O=C(C[C@@H]1CC[C@H]2[C@@H](COC[C@H](O)CN2Cc2cc(F)ccc2F)O1)N[C@@H]1CCN(Cc2ccccc2)C1,inactive

row,Compound,growth inhibition call
1,C[C@@H]1CN([C@@H](C)CO)C(=O)c2cccc(NC(=O)c3ccc(-c4nccs4)cc3)c2O[C@@H]1CN(C)Cc1ccc(Cl)c(Cl)c1,inactive
2,Cc1ccc(S[C@]2(C(=O)NC3CC3)CC(=O)N(Cc3ccccc3C(F)(F)F)[C@@H]2c2ccc(CO)cc2I)cc1,inactive
3,COc1ccc(CC(=O)c2ccc(O)cc2O)cc1,inactive
4,Nc1ccc(O)cc1,inactive
5,Cc1noc(C)c1NC(=O)N(C)C[C@H]1OCCCC[C@@H](C)Oc2ccc(NS(=O)(=O)c3ccc(F)cc3)cc2C(=O)N([C@H](C)CO)C[C@@H]1C,inactive
6,C[C@H](CO)N1C[C@H](C)[C@H](CN(C)Cc2ccc(Cl)c(Cl)c2)Oc2ccc(NC(=O)Nc3ccccc3)cc2CC1=O,inactive
7,COc1ccc(S(=O)(=O)N(C)C[C@H]2OCCCC[C@@H](C)Oc3ccc(NC(=O)Nc4c(C)noc4C)cc3C(=O)N([C@@H](C)CO)C[C@@H]2C)cc1,inactive
8,COc1ccc2c3c([nH]c2c1)[C@H](CO)N(C[C@]13CCN(CC1)Cc1ccc(cc1)F)C(=O)Nc1ccc(cc1)F,inactive
9,O=C(NCCO)c1nc(NCCO)c2ccccc2n1,inactive
10,CCOC(=O)c1c(C)cc(O)c(C=O)c1O,active
11,COc1ccc(NC(=O)N(C)C[C@H]2OCCCC[C@H](C)Oc3ccc(NS(=O)(=O)c4ccc(F)cc4)cc3C(=O)N([C@@H](C)CO)C[C@H]2C)cc1,inactive
12,C[C@@H]1CCCCO[C@H](CN(C)Cc2ccccc2)[C@@H](C)CN([C@@H](C)CO)C(=O)c2cc(NS(=O)(=O)c3ccc(F)cc3)ccc2O1,inactive
13,Brc1ccc(CSc2c[nH]c3ccccc23)cc1,active
14,COc1ccc2c3c([nH]c2c1)[C@@H](CO)N(C[C@]13CN(CCc2ccccc2)C1)C(=O)CN1CCOCC1,inactive
15,CC(C)=CCCC1(C)C=Cc2c(O)c3c(c(CC=C(C)C)c2O1)OC12C(=CCCC1C(C)(C)OC2(CC=C(C)C(=O)O)C(=O)O)C3=O (stereo not drawn),active
16,COc1ccc(S(=O)(=O)Nc2ccc3c(c2)C(=O)N([C@H](C)CO)C[C@@H](C)[C@@H](CN(C)C(=O)NC2CCCCC2)OCCCC[C@H](C)O3)cc1,inactive
17,CC(=O)O[C@@H]1[C@@H]2OC(=O)[C@H](OC(C)=O)[C@@H]2O[C@H]1n1ccc(=O)[nH]c1=O,inactive
18,CCOc1nc2cccc(C(=O)OC(C)OC(=O)OC3CCCCC3)c2n1Cc1ccc(-c2ccccc2-c2nnn[nH]2)cc1 (stereo not drawn),inactive
19,Cc1noc(C)c1NC(=O)Nc1ccc2c(c1)C(=O)N([C@H](C)CO)C[C@H](C)[C@@H](CN(C)C(=O)NC1CCCCC1)OCCCC[C@@H](C)O2,inactive
20,CO[C@H]1C[C@H](O[C@H]2[C@H](C)[C@@H](O[C@H]3O[C@H](C)C[C@H](N(C)C)[C@H]3O)[C@@H](C)C[C@]3(CO3)C(=O)[C@H](C)[C@@H](O)[C@@H](C)[C@@H](C)OC(=O)[C@@H]2C)O[C@@H](C)[C@@H]1O,active

row,Compound,growth inhibition call
1,CSc1nc(C)cc(NC(N)=O)n1,inactive
2,COc1ccc2c3c([nH]c2c1)[C@H](CO)N(C[C@]13CCN(CC1)CC1CCCCC1)C(=O)Nc1cccc(c1)F,inactive
3,CCCC#Cc1cnc2c(c1)C(=O)N([C@@H](C)CO)C[C@H](C)[C@@H](CN(C)C(=O)c1ccc3c(c1)OCO3)O2,inactive
4,Cc1ccc(Sc2c(-c3ccccc3)nc3sccn23)cc1,inactive
5,Cc1ccc(Cl)c(Nc2ccccc2C(=O)[O-])c1Cl.[Na+],inactive
6,CCc1ccc(OC[C@@H](O)CN)cc1,inactive
7,Cc1noc(C)c1NC(=O)Nc1cccc2c1O[C@H](CN(C)C(=O)Nc1ccc(C(F)(F)F)cc1)[C@H](C)CN([C@H](C)CO)C2=O,inactive
8,C[C@@H]1CN([C@@H](C)CO)C(=O)c2cccc(NC(=O)c3ccc(-c4nccs4)cc3)c2O[C@H]1CN(C)S(=O)(=O)c1cn(C)cn1,inactive
9,C[C@H](CO)N1C[C@H](C)[C@@H](CN(C)C(=O)Nc2cccc3ccccc23)Oc2ccc(NC(=O)Cn3cnnn3)cc2CC1=O,inactive
10,Cc1noc(C)c1S(=O)(=O)Nc1ccc2c(c1)C(=O)N([C@H](C)CO)C[C@H](C)[C@H](CN(C)S(=O)(=O)c1ccc(F)cc1)O2,inactive
11,COc1ccc2c3c([nH]c2c1)[C@H](CO)N(Cc1ccc(cc1)Cl)C[C@]13CN(CCc2ccccc2)C1,active
12,CC(=O)c1c(O)c(C)c(O)c2c1OC1=CC(=O)C(C(C)=O)C(=O)C12C (stereo not drawn),active
13,O=C(C[C@@H]1CC[C@H]2[C@@H](COC[C@@H](O)CN2C(=O)Nc2cccc(Cl)c2)O1)NCc1ccccc1F,inactive
14,Cc1cc(C)n([C@@H](CC(=O)O)C(=O)O)n1,inactive
15,Cc1ccc(S(=O)(=O)Nc2cccc3c2O[C@H](CN(C)C(=O)Nc2cccc4ccccc24)[C@@H](C)CN([C@@H](C)CO)C3=O)cc1,inactive
16,C[C@@H]1CN([C@H](C)CO)C(=O)c2cccc(NC(=O)Nc3cccc4ccccc34)c2O[C@@H]1CN(C)CC1CCCCC1,inactive
17,Cc1cc(=O)n2nc(C(=O)O)nc2[nH]1,inactive
18,Cc1cccnc1[C@H](c1ccc(F)cc1)N(C)C(=O)C1CCN(CCOc2ccc(Cl)cc2Cl)CC1,active
